Source: PubChem (National Center for Advancing Translational Sciences (NCATS))
Sampled rows, rich in hits. Any-hit rate of the full collection: about 4.7%.
TRHR enhancer-1 – allosteric enhancers of human TRH receptor | P34981 | TRHR cells, fluo-8 calcium fluorescence, EC20 TRH enhancement | enhancement, % at 2 µM | 360,000 tested, 0.66% active; in the data active = enhancement above about 30%
Target sequence (P34981 whole entry, looked up): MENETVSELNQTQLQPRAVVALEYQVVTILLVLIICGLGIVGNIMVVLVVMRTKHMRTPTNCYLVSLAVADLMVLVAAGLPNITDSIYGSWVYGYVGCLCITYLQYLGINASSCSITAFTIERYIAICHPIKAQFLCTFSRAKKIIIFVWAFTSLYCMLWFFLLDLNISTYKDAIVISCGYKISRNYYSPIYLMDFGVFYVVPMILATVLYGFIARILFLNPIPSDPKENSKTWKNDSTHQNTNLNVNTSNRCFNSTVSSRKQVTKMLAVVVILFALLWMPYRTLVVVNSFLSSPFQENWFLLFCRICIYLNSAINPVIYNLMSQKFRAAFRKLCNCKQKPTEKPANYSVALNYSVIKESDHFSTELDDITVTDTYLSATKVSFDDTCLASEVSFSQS
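TRHR-expressing cells loaded with fluo-8 calcium dye were read kinetically (ex 480/em 530) during compound addition, then stimulated with an EC20 of TRH (10 nM final). Enhancement of the Gq-mediated intracellular calcium response was scored.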
D1 ag – activates the human D1 dopamine receptor; activation, % at 2 µM; HEK293 T-REx D1 cells, calcium flux, agonist mode; 360,000 tested, 1% active; in the data active = activation above about 30%
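Tetracycline-induced HEK293 TREx D1 cells, force-coupled to calcium signalling, were dye-loaded with a no-wash calcium kit. Compound was pin-added after a 10 s baseline. Fluorescence was read kinetically at 1 cycle/s for 180 s, with calcium rises flagged as agonism.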
D1 antagonist – blocks dopamine activation of the human D1 receptor. AID 504652. HEK293 TREx D1 cells, calcium flux, dopamine EC80; stronger effect = lower value. P21728. activity change, negative = inhibition, % at 10 µM. 360,000 tested, 3.2% active; in the data active = activity change below about -30%
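Antagonism measured as reduced calcium response to an EC80 dopamine addition following 180 s compound pre-read; cells were inducible HEK293 Trex D1 plated overnight at 30 C, read kinetically at 1 cycle/sec.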
D1 potentiator – human D1 dopamine receptor positive modulation. P21728. HEK293 TREx D1 cells, calcium flux, dopamine EC20 potentiation. potentiation, % at 10 µM. 360,000 tested, 0.036% active; in the data active = potentiation above about 30%
TRHR agonist-1 – TRH receptor (human) agonism; P34981; TRHR cells, calcium flux fluo-8, FDSS agonist mode; AID 493084; activation, % at 2 µM; 360,000 tested, 0.18% active; in the data active = activation above about 30%
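TRHR-expressing cells, plated overnight in medium with 10% serum, were loaded with fluo-8 calcium dye at room temperature. After a 10 s baseline, library compound was pin-added and calcium release was recorded kinetically (ex 480/em 530) as agonist response.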
TRHR enhancer-2 – confirmation of human TRH receptor allosteric enhancers. shares compounds with TRHR enhancer-1. TRH receptor cell assay, enhancer confirmation qHTS. activity change, negative = inhibition, % at 46.1 µM. 970 tested, under 10 active. AID 493076;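 also: compound effect scored on response to added TRH at EC20 of 10 nM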
TRHR agonist-2 – human TRH receptor agonism confirmation; shares compounds with TRHR enhancer-1; TRHR-expressing cells, agonist activation read-out; Potency, µM (titrated, usually from 46.1 µM), most hits filed as activators; 970 tested, 8% active; AID 493078; also: nearly all actives have a fitted effect of over 75% in size
Numbers stand for hits; i = inactive; ? = inconclusive; nt = no result given. Unless noted, calls follow the shape of the dose curve; as a rule, active = well fitted curve in the direction sought with a large enough effect; inconclusive = small, poorly fitted or top-dose-only effect, or another doubt; inactive = no such curve, though single readings can be large; an effect the other way counts as inactive or inconclusive.

SMILES | TRHR enhancer-1 | D1 ag | D1 antagonist | D1 potentiator | TRHR agonist-1 | TRHR enhancer-2 | TRHR agonist-2
COc1nc(-c2ccccc2)ccc1-c1noc(-c2cccnc2)n1 | 46.0 | i | i | i | i | i | i
O=C(CSCc1cccc(Br)c1)N=Nc1c(O)[nH]c2ccccc12 | i | i | i | i | i | nt | nt
O=c1oc2c(CN3CCN(CCO)CC3)c(O)ccc2cc1-c1ccccn1 | i | i | i | i | 33 | i | ?
CC1CCCC(NC(=O)C2c3ccccc3C(=O)N2Cc2cccs2)C1C (stereo not given) | 44.2 | i | i | i | i | i | i
Cc1ccccc1N1CCN(c2ccc(NC(=O)C3CCCCC3C(=O)O)cc2)CC1 (stereo not given) | 42 | i | i | i | i | i | i
COC(=O)c1[nH]c2ccccc2c1NS(=O)(=O)c1ccc(F)c(C)c1 | 44.5 | i | -47.9 | i | i | i | i
Clc1cccc(Cl)c1CSc1nnc(-c2ccncc2)s1 | i | 144 | i | i | i | i | ?
N#Cc1c(-n2ncnc2-c2ccc(F)cc2)sc2c1CCCCC2 | i | i | i | i | i | nt | nt
COc1ccc(CNCc2cccc3ccccc23)cc1 | 52 | i | i | i | i | ? | ?
Cc1ccc(CC(=O)Nc2c(C(=O)N3CCN(c4ccccc4)CC3)oc3ccccc23)cc1 | i | i | i | i | i | nt | nt
CCCN(C(=O)CCc1nc(-c2ccc(OC)cc2)no1)c1ccccc1F | i | i | i | i | i | nt | nt
Cc1cc(NC(=O)CN2C(=O)/C(=C/c3cccc(Br)c3)SC2=S)no1 | 47 | i | i | i | i | i | i
Cc1cc(-c2onc(C)c2C(=O)Nc2ccc(C(F)(F)F)cc2)no1 | i | i | i | i | i | nt | nt
CC(C)C(=O)Nc1c(C(=O)N2CCN(c3ccccc3F)CC2)oc2ccccc12 | i | i | i | i | i | nt | nt
Brc1ccc(-c2nn3c(Cc4ccccc4)nnc3s2)o1 | i | i | i | i | i | nt | nt
O=C(Nc1ccc(-c2cn3c(n2)SCC3)cc1)c1ccco1 | i | i | i | i | i | nt | nt
CN(C)CCCNC(=S)Nc1ccc(Oc2ccccc2)cc1 | i | i | i | i | i | nt | nt
Cc1cc(NC(=O)C2C3C(=O)N(c4cccnc4)C(C(=O)NC(C)(C)C)C34C=CC2(C)O4)no1 (stereo not given) | 42 | i | i | i | i | i | i
COc1ccc(NC(=O)c2ccc3ccccc3c2)cc1 | 54 | i | i | i | i | i | i
Cc1ccc(S(=O)(=O)CCC(O)c2ccc(Cl)cc2)cc1 (stereo not given) | i | i | i | i | i | nt | nt
Cc1c(CCC(=O)NCCCn2ccnc2)c(=O)oc2cc3oc4c(c3cc12)CCCC4 | i | i | i | i | i | nt | nt
Cc1ccc(NC(=O)C2CCCN2S(=O)(=O)c2ccc3c(c2)CCCC(=O)N3)cc1C (stereo not given) | i | i | i | i | i | nt | nt
CCOC(=O)c1cccc(NC(=O)CCc2nc(-c3ccccc3F)no2)c1 | i | i | i | i | i | nt | nt
O=C(Nc1cccc([N+](=O)[O-])c1)c1cccc(C(=O)Nc2cccc([N+](=O)[O-])c2)c1 | i | i | i | i | i | nt | nt
Cn1c(O)c(N=NC(=N)N)c2ccccc21 | 66.4 | i | i | i | i | i | i
SMILES | TRHR enhancer-1 | D1 ag | D1 antagonist | D1 potentiator | TRHR agonist-1 | TRHR enhancer-2 | TRHR agonist-2
CCc1ccc(C2C(C#N)=C(N)N(N(C)C)C3=C2C(=O)CCC3)cc1 (stereo not given) | i | i | i | i | i | nt | nt
Cc1ccc(NC(=O)Cn2nc(N3CCN(c4ccccc4)CC3)ccc2=O)cc1F | i | i | i | i | i | nt | nt
CCOC(=O)C1CCN(Cc2cc(=O)oc3cc(C)ccc23)CC1 | i | i | i | i | i | nt | nt
COC(=O)c1ccccc1NC(=O)Cn1nc(C(F)(F)F)c2c1CCCC2 | 56.7 | i | i | i | i | i | i
COc1ccccc1NS(=O)(=O)c1cccc(C(=O)N/N=C/c2c(C)nn(-c3ccccc3)c2N2CCCC2)c1 | i | i | i | i | i | i | i
O=C(Nc1ccccc1)C(=O)c1c[nH]c2ccccc12 | 49.7 | i | i | i | i | i | i
COc1ccc(S(=O)(=O)N2CCC(N3CCCCC3)CC2)cc1 | i | i | i | i | i | nt | nt
CN(C)c1ccc(/C=C/c2cc[n+](C)cc2)cc1 | i | i | i | i | i | nt | nt
O=C(Cc1cccs1)NNC(=S)NCc1ccc(Cl)cc1 | i | i | i | i | i | nt | nt
COC(=O)c1ccc(NC(=O)c2c(-c3ccccc3)c(-c3ccccc3)nn(C)c2=O)cc1 | i | i | i | i | i | nt | nt
CC(C)c1c(C(=O)N/N=C/C=C/c2ccccc2)nnn1-c1nonc1N | 76.1 | i | i | i | i | i | i
CCSc1nc2n(n1)C(c1ccc(Cl)cc1Cl)C(C(=O)Nc1ccccc1C)=C(C)N2 (stereo not given) | i | i | -34 | i | i | nt | nt
CN(C)/C=C/c1onc(-c2c(Cl)cccc2Cl)c1C#N | 44 | i | i | i | i | i | ?
CC1=Nc2ccccc2/C1=C/c1sc(=S)n(-c2cccc(C(=O)O)c2)c1O | i | 48.9 | i | i | i | i | 20.6µM
CCOC(=O)CSc1nc2c([nH]c3ccccc32)c(=O)n1-c1ccc(OC)cc1 | i | i | i | i | i | nt | nt
COc1ccc(CCNC(=O)c2sc3nc4n(c(=O)c3c2C)CCCC4)cc1OC | i | i | i | i | i | nt | nt
Cc1ccc(NCc2ccc(O)c3ncccc23)cc1 | 45.9 | i | i | i | i | i | i
C=CCNC(=O)C(=O)NCC1CCCN1CC (stereo not given) | 42 | i | i | i | i | i | i
CCNC(=S)/N=C(/Nc1ccc(OC)cc1)Nc1nc(C)cc(C)n1 | i | i | i | i | i | nt | nt
COc1ccc(NC(=O)c2ccc(-c3nn(C)c(=O)c4ccccc34)cc2)cc1 | 44 | i | i | i | i | i | i
CCC1(C)Cc2c(sc3c2c(=O)n(C)c2nnc(SCCc4ccccc4)n32)CO1 (stereo not given) | 65.2 | i | i | i | i | i | i
O=C(/C=C/c1ccccc1)NC(N1CCOCC1)C(Cl)(Cl)Cl (stereo not given) | 45.4 | i | -33.5 | i | i | i | i
CCOc1ccc(Nc2nc(-c3cccc(Cl)c3)c3c(n2)-c2ccccc2OC3)cc1 | i | i | i | i | i | nt | nt
COc1cccc(NC(=O)Nc2cc(C)ccc2OC)c1 | i | i | i | i | i | nt | nt
